Only a selection was taken, and hits are over-represented in it overall.
Dicer processing = human Dicer pre-microRNA cleavage inhibition; Q9UPY3; cat-ELCCA pre-miR-21 Dicer processing, chemiluminescence; stronger effect = higher value; z-score at 25 µM; 6% of 47,000 active; in the data active = z-score above about 3, passing the limit was not always enough;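 also: plate controls were vehicle for no effect and no enzyme for full effect; higher signal means more uncleaved substrate so more Dicer inhibition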
Target sequence (Q9UPY3 whole entry, looked up): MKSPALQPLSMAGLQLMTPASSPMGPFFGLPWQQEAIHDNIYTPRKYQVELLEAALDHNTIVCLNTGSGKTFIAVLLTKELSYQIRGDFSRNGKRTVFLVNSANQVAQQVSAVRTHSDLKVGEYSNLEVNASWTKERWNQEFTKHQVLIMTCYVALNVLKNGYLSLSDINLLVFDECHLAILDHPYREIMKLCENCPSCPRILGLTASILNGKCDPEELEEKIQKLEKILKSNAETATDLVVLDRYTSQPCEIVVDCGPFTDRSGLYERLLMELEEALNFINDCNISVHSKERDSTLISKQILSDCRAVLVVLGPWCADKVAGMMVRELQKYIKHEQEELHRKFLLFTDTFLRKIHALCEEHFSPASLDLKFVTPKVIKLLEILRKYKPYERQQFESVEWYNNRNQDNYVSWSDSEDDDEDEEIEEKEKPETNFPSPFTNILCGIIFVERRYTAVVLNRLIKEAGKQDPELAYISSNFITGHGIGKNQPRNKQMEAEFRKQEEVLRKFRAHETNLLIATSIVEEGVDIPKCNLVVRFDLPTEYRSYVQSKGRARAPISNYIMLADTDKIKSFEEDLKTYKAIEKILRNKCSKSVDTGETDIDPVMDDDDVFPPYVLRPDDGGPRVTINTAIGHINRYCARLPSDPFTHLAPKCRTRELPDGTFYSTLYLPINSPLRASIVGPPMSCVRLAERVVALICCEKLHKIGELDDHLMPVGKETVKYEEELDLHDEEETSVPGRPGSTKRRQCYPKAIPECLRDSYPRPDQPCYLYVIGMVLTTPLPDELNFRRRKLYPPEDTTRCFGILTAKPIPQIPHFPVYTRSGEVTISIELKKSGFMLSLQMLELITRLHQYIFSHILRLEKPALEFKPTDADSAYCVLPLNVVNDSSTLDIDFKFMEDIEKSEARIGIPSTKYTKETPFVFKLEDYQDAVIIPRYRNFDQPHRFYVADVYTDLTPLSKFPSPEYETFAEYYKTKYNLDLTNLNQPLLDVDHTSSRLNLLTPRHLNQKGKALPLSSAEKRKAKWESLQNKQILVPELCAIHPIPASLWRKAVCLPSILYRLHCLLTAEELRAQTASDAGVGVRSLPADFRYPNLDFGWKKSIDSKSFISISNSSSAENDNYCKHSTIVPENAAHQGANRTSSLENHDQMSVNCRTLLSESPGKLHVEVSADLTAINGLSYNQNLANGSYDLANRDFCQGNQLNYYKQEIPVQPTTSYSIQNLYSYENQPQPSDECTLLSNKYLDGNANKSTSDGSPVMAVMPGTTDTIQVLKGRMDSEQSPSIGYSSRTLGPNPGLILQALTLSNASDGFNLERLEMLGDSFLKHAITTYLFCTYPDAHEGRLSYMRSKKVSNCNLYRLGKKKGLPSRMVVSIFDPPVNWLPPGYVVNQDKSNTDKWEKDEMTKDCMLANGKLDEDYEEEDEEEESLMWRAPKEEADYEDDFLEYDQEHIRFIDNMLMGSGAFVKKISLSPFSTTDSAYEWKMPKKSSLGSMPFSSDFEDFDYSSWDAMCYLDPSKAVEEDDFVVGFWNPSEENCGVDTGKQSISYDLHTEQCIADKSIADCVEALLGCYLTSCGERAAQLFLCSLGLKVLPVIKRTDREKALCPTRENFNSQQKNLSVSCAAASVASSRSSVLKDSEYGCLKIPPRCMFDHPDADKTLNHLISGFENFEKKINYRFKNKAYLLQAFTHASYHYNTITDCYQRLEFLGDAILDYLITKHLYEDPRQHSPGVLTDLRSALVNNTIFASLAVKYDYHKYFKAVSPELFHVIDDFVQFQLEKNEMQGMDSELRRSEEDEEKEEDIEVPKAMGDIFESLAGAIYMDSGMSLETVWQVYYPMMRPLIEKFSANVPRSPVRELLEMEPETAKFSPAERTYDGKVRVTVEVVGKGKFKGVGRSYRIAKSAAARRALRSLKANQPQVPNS
Starred values were filed as active, the others as inactive.

SMILES	Dicer processing
Cc1cc(NC(=O)c2sc3nc4c(c(-c5cccs5)c3c2N)CN(C)CC4)no1	-7.71
O=C1C2C(c3ccc(F)cc3)OC3(C(=O)c4ccccc4C3=O)C2C(=O)N1Cc1ccc(Cl)cc1 (centres undefined)	-1.16
CC(=O)OC1C(=O)OC2[C@@H](C)C(n3ccc(=O)[nH]c3=O)O[C@H]12 (some centres undefined)	-0.94
Nc1nc2nccc(-c3ccccc3)n2n1	-0.31
COc1cccc(CN2CCN(Cc3ccc4c(c3)OCO4)CC2)c1OC	3.52*
CCCCOC(=O)C1=C(C)NC2=C(C(=O)CC(C)(C)C2)C1c1ccc(OCC)c(OC)c1 (centres undefined)	-0.43
O=C1C(=O)N(CCCN2CCOCC2)C(c2ccc(Cl)cc2)/C1=C(\O)c1ccc(F)cc1 (centres undefined)	-0.47
O=C1CC(c2c[nH]c3ccccc23)C(=O)N1c1ccccc1 (centres undefined)	1.2
O=[N+]([O-])c1cccnc1Sc1nccc(-c2cccnc2)n1	-0.47
CCNc1c2c(nc3ccccc13)CC(C)(C)CC2=O	3.05*
CCOCCOC(=O)C1=C(C)NC2=C(C(=O)CCC2)C1c1ccc(C)cc1 (centres undefined)	0.1
O=c1[nH]nc(SCc2nc3ccccc3s2)n1Cc1ccco1	-2.22
Cc1cccc(C)c1OCc1nc2c3cnn(Cc4ccccc4)c3ncn2n1	-0.58
CC(=O)OCc1cc(/C=N/N(C(C)=O)c2ccccc2)nn1-c1ccccc1	3.5*
Cn1c(NCc2ccccn2)nc2c1c(=O)n(Cc1ccccc1F)c(=O)n2C	-0.88
CCOC(=O)c1c(C)[nH]c(C(=O)CN2CCCCC2)c1C	-0.74
CCOC(=O)C1=C(C)NC2=C(C(=O)CC(c3cccs3)C2)C1c1ccsc1 (centres undefined)	1.08
Cc1ccc(NC(=S)NC(C)(C)C)c(C)c1	12.6
Cc1cc(Br)cnc1N=CNO	0.37
c1ccc(CN(Cc2ccccc2)c2ncnc3sc(-c4ccccc4)cc23)cc1	-0.27
CCc1ccc(CN2CCC(N3CCCC(C)C3)CC2)cc1 (centres undefined)	0.61
Cc1ccc(CN2C(=O)C(O)(CC(=O)c3cccs3)c3cc(Cl)ccc32)cc1 (centres undefined)	1.35
Cc1ccc(C)c(S(=O)(=O)N(C(=O)c2ccncc2)c2ccc3oc(=O)sc3c2)c1	-1.7
CN(C)CCCOC(=O)c1ccc2c(c1)OCO2	4.77
CCOCCOC(=O)C1=C(C)NC2=C(C(=O)CCC2)C1c1cc(Br)c(O)c(OC)c1 (centres undefined)	0.03
SMILES	Dicer processing
COC(=O)CSc1nc2sc3c(c2c(=O)n1-c1ccc(OC)cc1)CCCC3	24.1
CN(C)/C=N/c1nnc(C(C)(C)C)s1	-0.86
CCOCCOC(=O)C1=C(C)NC2=C(C(=O)CC(C)(C)C2)C1c1ccc(O)c(OC)c1 (centres undefined)	-0.58
N#CCCN(Cc1cccs1)S(=O)(=O)c1cccc2nsnc12	1.72
N#Cc1cnn(C(=O)c2cccs2)c1C1CC1	0.88
COc1ccccc1C1C(C(=O)OC(C)C)=C(C)Nc2nnnn21 (centres undefined)	3.17*
CCOC(=O)c1oc2ccccc2c1CO	-0.55
O=c1c2cnn(-c3ccccc3)c2nnn1/N=C/c1ccc([N+](=O)[O-])cc1	3.28*
CSc1ncccc1C(=O)c1c(C)[nH]n(-c2ccccc2)c1=O	-2.43
O=C1c2oc3ccc(F)cc3c(=O)c2C(c2ccc(O)cc2)N1Cc1ccc2c(c1)OCO2 (centres undefined)	2.28
O=C(Cn1cc(C(=O)c2ccco2)c2ccccc21)NCc1cccs1	-1.13
CC(C)Nc1nc(NC(C)C)nc(N(C)C#N)n1	6.95*
CCOC(=O)C1=C(C)NC2=C(C(=O)CC(c3ccccc3)C2)C1c1ccccc1Cl (centres undefined)	3.74*
N#Cc1cnn(-c2ncnc3c2cnn3-c2ccccc2)c1N	-1.05
Cn1ccnc1SCC(=O)c1ccc(F)c(F)c1	0.37
CS(=O)(=O)n1nc(-c2ccco2)nc1SCc1ccccc1	2.25
C=CCN1C(=O)C2(/C(=C(/O)c3ccc(OCC)cc3)C(=O)C(=O)N2CCOC)c2ccccc21 (centres undefined)	2.44
CCOC(=O)c1cnn(-c2ccccc2)c1NC(=O)CSc1nnc(-c2ccncc2)o1	-0.36
O=S(=O)(Nc1ccccc1Cl)c1ccc(F)cc1	-0.45
CN(C)CCOC(=O)c1ccc2c(c1)C(=O)c1ccccc1-2	1.76
CCOC(=O)c1cc(C)ccc1NC(=S)Nc1cccc(Cl)c1	-5.33
Cc1cc(C(C)(C)C)c(OC(=O)C(C)C)c(C(C)(C)C)c1	-1.74
COc1ccc(-c2nc3cc(NS(=O)(=O)c4ccccc4)ccc3o2)cc1Br	1.1
Cc1ccc(-c2nnc(SCC(=O)OC(C)C)o2)cc1	1.97
Fc1ccc(C2=NN(c3ccccc3)C(c3ccc(F)cc3)C2)cc1 (centres undefined)	2.41
SMILES	Dicer processing
Cc1ccc(C(=O)CC2(O)C(=O)N(Cc3ccccc3)c3ccc(Cl)cc32)cc1 (centres undefined)	0.64
N#CCSc1nnc2c(n1)[nH]c1ccccc12	-0.01
CCC(CO)NC(=S)Nc1ccc(C)c(Cl)c1 (centres undefined)	-9.08
COC(=O)c1ccc(C2Nc3ccc(C)cc3-c3cc(C)nn32)cc1 (centres undefined)	-0.59
CCCc1ccc(NCN2C(=O)c3ccccc3C2=O)cc1	2.24
O=C(Nc1ccc(N2CCOCC2)cc1)c1ncn[nH]1	2.03
CC(=O)c1ccc(N2CCN(S(=O)(=O)c3ccc(S(=O)(=O)c4ccccc4)s3)CC2)cc1	-0.13
O=C(c1ccncc1)N(c1ccc2oc(=O)sc2c1)S(=O)(=O)c1cccc2cccnc12	3.68*
c1ccc(-c2nc(NCCN3CCOCC3)c3ccccc3n2)cc1	3.28*
Cc1cccc(N2C(=O)C3C4C=CC(C4)C3C2=O)n1 (centres undefined)	-0.23
COC(=O)c1ccc(S(=O)(=O)N(CCO)CCO)n1C	0.61
N#Cc1cc(N)ccc1SCc1ccccc1	-3.09
CCOc1cc(C2/C(=C(/O)c3ccc(C)cc3)C(=O)C(=O)N2CC(C)C)ccc1O (centres undefined)	-1.15
Cc1ccc(NC(=O)N2CCCn3c(SCc4ccc(F)cc4)nnc32)cc1	-1.72
CSC1=N/C(=C\N(C)C)C(=O)N1CCOc1ccc(Cl)cc1	3.34*
Cc1cn(C2OC(CO)C(O)C2O)c(=O)[nH]c1=O (centres undefined)	0.69
CC(C)(C)c1ccc(-c2nnc(NC(=O)C(Cl)(Cl)Cl)s2)cc1	-0.32
CCc1nnc(NC(=O)c2ccccc2O)s1	4.24*
NC1=Nc2cccc3cccc(c23)N1	25.8*
CCOC(=O)C1CCCN(C(=O)c2ccc(Cl)cc2Cl)C1 (centres undefined)	-2.11
CC(C)(C)OC(=O)C(Cc1ccccc1)NC(=O)CNC(=O)OCc1ccccc1 (centres undefined)	-0.85
CSC1=NCC(=O)N1CCc1c[nH]c2ccccc12	2.47
NC(=O)CSc1nc2ccccc2c(=O)[nH]1	-0.39
Cn1c(N2CCCCC2)nc2c1c(=O)n(Cc1ccccc1F)c(=O)n2C	-0.48
CCOC(=O)c1cc(-c2csc(N/N=C/c3c(Cl)cccc3Cl)n2)on1	4.41
c1ccc(-c2nc(-c3cccnc3)n[nH]2)nc1	-0.46
CCOC(=O)N1CCN(C(=O)N2c3ccccc3Sc3ccccc32)CC1	4.7*
COC(=O)C1=NOC2(CC(=O)N(c3ccc(F)cc3)C2=O)C1 (centres undefined)	-0.16
COc1cc(C2c3c(oc4ccccc4c3=O)C(=O)N2Cc2ccccc2Cl)ccc1O (centres undefined)	3.21*

Bioassay records as filed in PubChem.
